Results from the supplement of paper PMC10646978.
± gives the standard deviation.

Key:
Conditions in all cases: modulator concentration 10 µM
[1] = system: RAW-Dual (murine macrophage reporter line); test: NF-kB reporter (SEAP) activity fold change vs agonist alone; higher = enhanced NF-kB activity
Summary of the method: (§1)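 RAW-Dual murine macrophage reporter cells were seeded at 50 000 per well in 384-well plates and pre-incubated 1 hour at 37 °C with compound pin-transferred to 10 μM final. After 1 hour, a PRR agonist was added and cells incubated overnight. Supernatant NF-κB (SEAP, QUANTI-Blue, 620 nm absorbance) and IRF (Lucia luciferase, QUANTI-Luc, luminescence) signals were divided by the mean agonist-only control on the same plate to give fold change. Two replicate plates were averaged, with errors by propagation.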

[2] = system: RAW-Dual (murine macrophage reporter line); test: IRF reporter (Lucia luciferase) activity fold change vs agonist alone; higher = enhanced IRF activity
Summary of the method: as §1

[3] = system: RAW-Dual (murine macrophage reporter line); test: viability score (confluency relative to resting cells, overnight) (fraction); higher = more viable, active = viable (0.7 or more)
Summary of the method: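 In 384-well plates, RAW-Dual macrophages received compound at a final 10 μM overnight. Two confluency masks were then made with IncuCyte software from IncuCyte images of all imaged wells. The viability score is defined as confluency relative to resting cells. Passing the cutoff required both masks to lie above 70% of resting cells.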

[4] = agonist: CpG ODN 1826 0.5 ug/mL

Row | SMILES | NF-kB reporter [1, 4] | NF-kB reporter ([1]; agonist: LPS 0.1 ug/mL) | NF-kB reporter ([1]; agonist: MPLA […]) | IRF reporter ([2]; agonist: 3'3'-cGAMP 10 ug/mL) | IRF reporter ([2]; agonist: LPS 0.1 ug/mL) | IRF reporter ([2]; agonist: MPLA […]) | viability score [3]
1 | CCc1ccc(OCCSc2nc3ccccc3n2CCO)cc1 | 0.776 ± 0.075 | 1.08 ± 0.07 | 0.927 ± 0.073 | 0.986 ± 0.03 | 1.33 ± 0.15 | 1.13 ± 0.09 | 1.01 (active)
2 | Cl.Fc1ccc(C2CCNCC2COc2ccc3c(c2)OCO3)cc1 (centres undefined) | 0.829 ± 0.23 | 0.938 ± 0.089 | 0.918 ± 0.058 | 0.916 ± 0.041 | 1.05 ± 0.18 | 1.07 ± 0.15 | 0.968 (active)
3 | CCCC(=O)Nc1ncnc2c1ncn2[C@@H]1O[C@@H]2OP(=O)([O-])OC[C@H]2[C@H]1OC(=O)CCC [Prestw-813] | 1.27 ± 0.12 | 1.14 ± 0.079 | 1.14 ± 0.12 | 0.991 ± 0.056 | 1.41 ± 0.14 | 1.21 ± 0.16 | 1 (active)
4 | COC(=O)c1cccc(-c2ccc(C=NN3C(=O)C4C5C=CC(CC5)C4C3=O)o2)c1 (centres undefined) | 1.04 ± 0.1 | 1.14 ± 0.082 | 0.815 ± 0.055 | 0.867 ± 0.025 | 1.55 ± 0.22 | 1.36 ± 0.14 | 1 (active)
5 | O=C(O)CSCC(=O)NC1CCSC1=O (centres undefined) | 0.824 ± 0.065 | 0.898 ± 0.11 | 1.04 ± 0.12 | 1.01 ± 0.06 | 1.36 ± 0.13 | 1.5 ± 0.15 | 1 (active)
6 | COc1ccccc1Cn1c(SC)nc2c(-c3ccccc3)c[nH]c2c1=O | 1.51 ± 0.064 | 0.889 ± 0.11 | 0.997 ± 0.053 | 0.114 ± 0.0059 | 1.05 ± 0.19 | 1.41 ± 0.36 | 0.948 (active)
7 | Nc1ncn(C2OC(CO)C(O)C2O)c(=O)n1 (centres undefined) | 2.76 ± 0.66 | 1.35 ± 0.075 | 4.3 ± 0.27 | 0.541 ± 0.026 | 0.728 ± 0.099 | 0.714 ± 0.085 | 0.808 (active)
8 | N#CC[C@@H](C1CCCC1)n1cc(-c2ncnc3[nH]ccc23)cn1 | 1.95 ± 0.28 | 0.915 ± 0.29 | 0.914 ± 0.051 | 0.164 ± 0.0051 | 0.359 ± 0.081 | 0.595 ± 0.067 | 0.999 (active)
9 | Clc1cccc(OCCCOc2cccc3cccnc23)c1 | 0.586 ± 0.046 | 1.13 ± 0.091 | 1.53 ± 0.17 | 0.948 ± 0.11 | 1.18 ± 0.083 | 2.83 ± 0.56 | 0.818 (active)
10 | O=C(CN1CCN(c2ccccc2F)C1=O)N1CCCC(Oc2ccncn2)C1 (centres undefined) | 0.874 ± 0.21 | 0.941 ± 0.052 | 0.992 ± 0.092 | 0.507 ± 0.025 | 0.968 ± 0.15 | 1.13 ± 0.27 | 0.547 (inactive)
11 | COCCN1CCC(NC(=O)c2cccc3ccccc23)CC1 | 1.16 ± 0.099 | 1.06 ± 0.096 | 0.958 ± 0.039 | 0.992 ± 0.083 | 1.02 ± 0.072 | 1.04 ± 0.12 | 0.998 (active)
12 | CC(=O)Nc1nnc(CCS(=O)(=O)c2ccc(Br)cc2)s1 | 0.951 ± 0.054 | 1.05 ± 0.064 | 0.93 ± 0.079 | 0.908 ± 0.032 | 1.46 ± 0.094 | 1.16 ± 0.12 | 1.01 (active)
13 | CC1=CC(C)C2(COC(c3cccnc3)OC2)C(C)C1 (centres undefined) | 0.876 ± 0.067 | 0.788 ± 0.12 | 0.695 ± 0.065 | 0.967 ± 0.033 | 1.15 ± 0.18 | 1.1 ± 0.19 | 0.388 (inactive)
14 | CC(C)CN(C[C@@H](O)[C@H](Cc1ccccc1)NC(=O)O[C@H]1CO[C@H]2OCC[C@H]21)S(=O)(=O)c1ccc(N)cc1 | 1.74 ± 0.13 | 1.08 ± 0.054 | 1.85 ± 0.069 | 0.916 ± 0.053 | 1.04 ± 0.071 | 1.02 ± 0.1 | 0.997 (active)
15 | COC(C)(CNC(=O)c1cc2ccccc2[nH]1)c1ccccc1F (centres undefined) | 0.825 ± 0.035 | 0.96 ± 0.081 | 1.06 ± 0.057 | 0.944 ± 0.063 | 1.01 ± 0.17 | 1.11 ± 0.22 | 0.94 (active)
16 | COc1cc(Cl)cc(C=NNC(=O)c2cc(C)n[nH]2)c1O | 1.16 ± 0.09 | 0.793 ± 0.038 | 0.943 ± 0.082 | 0.785 ± 0.066 | 1.46 ± 0.088 | 1.62 ± 0.14 | 0.968 (active)
17 | CN(C)[C@@H]1C(O)=C(C(N)=O)C(=O)[C@@]2(O)C(O)=C3C(=O)c4c(O)ccc(Cl)c4[C@@H](O)[C@H]3C[C@@H]12.Cl | 1.29 ± 0.098 | 0.965 ± 0.055 | 1.17 ± 0.038 | 0.728 ± 0.048 | 0.971 ± 0.068 | 0.828 ± 0.12 | 0.984 (active)
18 | CC(=NNC(N)=S)C1=CC(C)(C)CCC1 | 0.744 ± 0.061 | 0.985 ± 0.062 | 1.06 ± 0.13 | 0.462 ± 0.012 | 1.17 ± 0.19 | 0.978 ± 0.2 | 1.01 (active)
19 | NC(=S)c1cc2ccc(O)cc2oc1=O | 0.808 ± 0.16 | 1.01 ± 0.082 | 2.26 ± 1.2 | 0.925 ± 0.043 | 0.979 ± 0.12 | 1.05 ± 0.11 | 1.01 (active)
20 | O=C(CCCCCN1C(=O)c2cccc3cccc(c23)C1=O)NCCO | 0.954 ± 0.082 | 1.01 ± 0.082 | 0.872 ± 0.074 | 0.886 ± 0.036 | 1.29 ± 0.086 | 1.19 ± 0.14 | 1 (active)
21 | Cc1[nH]c(/C=C2\C(=O)Nc3ccccc32)c(C)c1CCC(=O)O | 0.716 ± 0.18 | 0.853 ± 0.11 | 0.812 ± 0.048 | 0.618 ± 0.021 | 0.956 ± 0.24 | 0.98 ± 0.18 | 0.993 (active)
22 | CCN(CC)c1ccc(C=NNC(=O)c2ccc(O)cc2)c(O)c1 | 2.52 ± 0.2 | 1.31 ± 0.089 | 5.86 ± 0.2 | 0.2 ± 0.0075 | 0.845 ± 0.038 | 0.758 ± 0.12 | 0.577 (inactive)
23 | Cc1cc(OCC(=O)NC2CC(C)(C)NC(C)(C)C2)ccc1Br | 0.843 ± 0.1 | 1.03 ± 0.079 | 1.05 ± 0.043 | 0.952 ± 0.041 | 1.1 ± 0.079 | 1.55 ± 0.19 | 0.976 (active)
24 | COC1CCN(C2CCN(S(=O)(=O)c3ccccc3)CC2)CC1 | 0.839 ± 0.077 | 1.01 ± 0.082 | 0.977 ± 0.062 | 0.981 ± 0.065 | 1.08 ± 0.14 | 1.03 ± 0.23 | 1.01 (active)
25 | Cc1ccc(-c2cc(-c3ccccc3)nc(NN=Cc3ccc(F)cc3)n2)cc1 | 0.961 ± 0.17 | 1.23 ± 0.1 | 0.988 ± 0.13 | 1.02 ± 0.051 | 1.15 ± 0.11 | 1.48 ± 0.27 | 0.959 (active)
26 | Br.O=S(=O)(c1ccc(-c2csc(Nc3ccc(Cl)cc3)n2)cc1)N1CCCC1 | 0.941 ± 0.15 | 1.04 ± 0.13 | 0.869 ± 0.069 | 0.885 ± 0.026 | 1.19 ± 0.17 | 1.48 ± 0.28 | 0.991 (active)
27 | Cc1ccc(Sc2ccccc2N2CCNCC2)c(C)c1 | 0.415 ± 0.1 | 1.22 ± 0.065 | 2.11 ± 0.33 | 0.462 ± 0.015 | 2.25 ± 0.3 | 2.42 ± 0.23 | 0.622 (inactive)
